According to PubChem BioAssay:
For part of these data: Potency and affinity values are given separately. Active and inactive are the calls of the source.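 The calls were made as follows, unless noted: active = fluorescence ratio normalized to control raised more than 50% in primary screen plus both repeat runs; inactive = the rest.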

Assays:
[1] = tested on: TRPC4 beta (transient receptor potential cation channel C4), mouse; assay: TRPC4 cation channel opening, retest – cell-based, Fluo4 calcium, HEK293 TRPC4beta/mu-opioid, duplicates, 10 µM, confirmation (AID 2426); conditions: Fluo4 calcium fluorescence, at 10 µM; active compounds read high
[2] = tested on: transient receptor potential cation channel C4 beta (TRPC4), mouse; assay: TRPC4 cation channel opening, second retest – cell-based, second round, Fluo4, HEK293 TRPC4beta/mu-opioid, 1 µM, confirmation (AID 2461;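 active = primary screen active and over 50% activation in each of two duplicate runs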); conditions: Fluo4 calcium fluorescence, at 1 µM; active compounds read high
[3] = tested on: TRPC4 (transient receptor potential cation channel C4 beta), mouse; assay: potentiation of DAMGO EC20 TRPC4 response – cell-based, second round, Fluo-4, HEK293 TRPC4beta/mu-opioid, 1 µM, confirmation (AID 2554;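 active = primary screen hit whose fluorescence ratio, in both repeats, exceeds the weak agonist control mean by 3 SD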); conditions: DAMGO EC20, Fluo-4 calcium flux, at 1 µM; active compounds read high
[4] = tested on: TRPC4 beta (transient receptor potential cation channel C4), mouse; assay: potentiation of DAMGO EC20 TRPC4 response – cell-based, Fluo-4, HEK293 TRPC4beta/mu-opioid, confirmation (AID 2555;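 active = primary screen hit whose calcium fluorescence ratio, in both repeats, exceeds the weak agonist control mean by 3 SD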); conditions: DAMGO EC20, Fluo-4 calcium flux, at 10 µM; active compounds read high
[5] = target: Short transient receptor potential channel 4 (Mus musculus) (UniProt Q9QUQ5); assay: blockers of DAMGO-evoked TRPC4 calcium flux – cell-based, Fluo4, HEK293 TRPC4beta/mu-opioid, confirmation (AID 2636;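 active = calcium signal cut by more than 3 SD below the full-agonist control yet still positive, in both repeats and the earlier primary screen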); conditions: at 10 µM; active compounds read high
[6] = target: Short transient receptor potential channel 4 (Mus musculus) (UniProt Q9QUQ5); assay: blockers of DAMGO-evoked TRPC4 calcium flux – cell-based, second round, Fluo4, HEK293 TRPC4beta/mu-opioid, 1 µM, confirmation (AID 2637;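 active = calcium signal ratio cut to more than 3 SD under the fully stimulated control mean yet still positive, in both repeats and the primary screen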); conditions: at 1 µM; active compounds read high
[7] = target: Short transient receptor potential channel 4 (Mus musculus) (UniProt Q9QUQ5); assay: calcium entry via TRPC4 opening agents – cell-based, HEK293 TRPC4/mu-opioid, Fluo-4 calcium, dose response (AID 434937;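 active = primary screen activator hit with a dose response curve and TRPC4 channel activation at any tested dose; inactive = no activation, no dose response, or not a primary hit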)
[8] = target: Short transient receptor potential channel 4 (Mus musculus) (UniProt Q9QUQ5); assay: potentiation of DAMGO-evoked TRPC4 calcium signal – cell-based, HEK293 TRPC4/mu-opioid, Fluo-4 calcium, EC20 DAMGO, dose response (AID 434941;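 active = earlier screen potentiator hit that boosts the TRPC4 ion channel at some dose, with a dose response; inactive = no potentiation, no dose response, or not a prior hit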;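 also: calcium entry triggered by an EC20 dose of DAMGO at the co-expressed mu-opioid receptor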)
[9] = target: Short transient receptor potential channel 4 (Mus musculus) (UniProt Q9QUQ5); assay: block of DAMGO-driven TRPC4 calcium entry – cell-based, HEK293 TRPC4/mu-opioid, Fluo-4 calcium, dose response (AID 434942;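 active = primary screen inhibitor hit that blocks the TRPC4 channel at some tested dose, yielding a dose curve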)
[10] = target: Short transient receptor potential channel 6 (Mus musculus) (UniProt Q61143); assay: TRPC6 blockade by TRPC4 inhibitor hits – cell-based, HEK293, membrane potential dye, duplicate, selectivity assay for TRPC4 inhibitor project, confirmation (AID 434948;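 active = active in primary screen and both duplicates, each dropping signal beyond three positive-control SD with fluorescence still positive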); conditions: HEK293 TRPC6, membrane potential dye fluorescence, at 10 µM, stimulated with maximal-effect acetylcholine; active compounds read high
[11] = target: Short transient receptor potential channel 6 (Mus musculus) (UniProt Q61143); assay: TRPC6 opening by TRPC4 activator hits – cell-based, HEK293, membrane potential dye, duplicate, selectivity assay for TRPC4 activator project, confirmation (AID 434950;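 active = membrane potential signal rise above negative control mean plus 3 SD in both duplicates, also active in the earlier TRPC4 screen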); conditions: HEK293 TRPC6, membrane potential fluorescence, at 10 µM; activation: active compounds read high; outcome: activation
[12] = target: Short transient receptor potential channel 6 (Mus musculus) (UniProt Q61143); assay: positive modulators of mouse TRPC6 channel – HEK293 cells, membrane potential dye, duplicate, selectivity assay for TRPC4 potentiator project, confirmation (AID 434952;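 active = compound raising the membrane signal above positive-control mean plus 3 SD in both repeats, and a primary screen hit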); conditions: HEK293 TRPC6, membrane potential dye fluorescence, at 10 µM, maximal acetylcholine added after compound; active compounds read high
[13] = target: Short transient receptor potential channel 4 (Mus musculus) (UniProt Q9QUQ5); assay: calcium flux activators in TRPC4/5HT1a cells, counter-screen for TRPC4 activator project, cell-based, second counter screen, HEK293 TRPC4/5HT1a, Fluo-4 (AID 434977;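 active = calcium signal rise above buffer-control mean plus 5 SD in both duplicates, and also a hit in the primary screen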); conditions: Fluo-4 calcium flux, at 10 µM; active compounds read high
[14] = serotonin-gated TRPC4 signal block – cell-based, second counter screen, HEK293 TRPC4/5HT1a, Fluo-4, counter-screen for TRPC4 inhibitor project, confirmation (AID 434978;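 active = primary screen active whose calcium signal fell more than 3 SD beyond the full-serotonin control mean in both duplicate plates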;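 also: serotonin given first at submaximal then at maximal dose after compound preincubation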); conditions: Fluo-4 calcium flux, at 10 µM, serotonin added to trigger calcium flux; active compounds read high
[15] = tested on: TRPC4 (mouse), co-expressed with 5HT1a in HEK293; assay: enhancement of serotonin-evoked TRPC4 response – cell-based, second counter screen, HEK293 TRPC4/5HT1a, Fluo-4, counter-screen for TRPC4 potentiator project, confirmation (AID 434979;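 active = signal rise over 3 SD above mean of control wells given weak agonist, in both repeats and first screen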); conditions: Fluo-4 calcium flux, at 10 µM, serotonin added at its EC20 dose; active compounds read high
[16] = nonspecific calcium rise without TRPC4 – cell-based, HEK293 mu-opioid receptor line, counter-screen for TRPC4 activator project, confirmation (AID 449723;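 active = hit in primary screen, with calcium signal over 5 SD above buffer well mean in both duplicates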;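 also: counter screen cells carry the mu-opioid receptor alone and lack TRPC4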); conditions: HEK293 mu-opioid cells, Fluo-4 calcium fluorescence, at 10 µM; active compounds read high
[17] = nonspecific potentiation of DAMGO calcium response – cell-based, HEK293 mu-opioid receptor line, counter-screen for TRPC4 allosteric potentiator project, confirmation (AID 449724;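 active = calcium signal rise more than 3 SD above the low-dose agonist control mean, in both duplicate plates and the primary screen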); conditions: HEK293 mu-opioid receptor cells, Fluo-4 calcium flux, at 10 µM, compound added before EC20 DAMGO stimulus; active compounds read high

Short transient receptor potential channel 6 (Mus musculus), sequence (Q61143 whole entry, looked up): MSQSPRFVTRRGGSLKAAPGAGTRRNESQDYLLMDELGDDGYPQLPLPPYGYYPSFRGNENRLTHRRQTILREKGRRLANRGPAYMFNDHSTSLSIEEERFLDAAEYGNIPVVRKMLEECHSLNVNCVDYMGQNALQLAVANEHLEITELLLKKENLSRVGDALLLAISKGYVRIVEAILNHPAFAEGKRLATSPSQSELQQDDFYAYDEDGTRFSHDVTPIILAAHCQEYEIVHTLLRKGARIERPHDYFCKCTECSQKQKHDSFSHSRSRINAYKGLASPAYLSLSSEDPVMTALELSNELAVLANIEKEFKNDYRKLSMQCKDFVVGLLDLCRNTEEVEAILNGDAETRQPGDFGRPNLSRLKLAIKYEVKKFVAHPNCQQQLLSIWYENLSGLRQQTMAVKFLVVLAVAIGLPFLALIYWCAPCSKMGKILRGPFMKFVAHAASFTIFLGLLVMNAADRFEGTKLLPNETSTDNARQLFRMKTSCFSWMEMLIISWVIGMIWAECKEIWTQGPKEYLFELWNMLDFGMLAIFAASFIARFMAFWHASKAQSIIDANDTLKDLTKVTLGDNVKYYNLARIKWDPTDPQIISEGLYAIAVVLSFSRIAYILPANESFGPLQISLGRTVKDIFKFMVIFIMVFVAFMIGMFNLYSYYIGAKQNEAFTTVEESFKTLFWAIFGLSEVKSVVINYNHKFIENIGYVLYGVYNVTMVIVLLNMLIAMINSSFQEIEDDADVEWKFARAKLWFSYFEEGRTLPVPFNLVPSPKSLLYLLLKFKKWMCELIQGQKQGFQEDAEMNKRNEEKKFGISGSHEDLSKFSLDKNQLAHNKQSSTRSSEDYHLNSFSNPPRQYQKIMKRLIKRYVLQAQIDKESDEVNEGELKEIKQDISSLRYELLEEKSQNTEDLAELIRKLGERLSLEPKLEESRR
Short transient receptor potential channel 4 (Mus musculus), sequence (Q9QUQ5 whole entry, looked up): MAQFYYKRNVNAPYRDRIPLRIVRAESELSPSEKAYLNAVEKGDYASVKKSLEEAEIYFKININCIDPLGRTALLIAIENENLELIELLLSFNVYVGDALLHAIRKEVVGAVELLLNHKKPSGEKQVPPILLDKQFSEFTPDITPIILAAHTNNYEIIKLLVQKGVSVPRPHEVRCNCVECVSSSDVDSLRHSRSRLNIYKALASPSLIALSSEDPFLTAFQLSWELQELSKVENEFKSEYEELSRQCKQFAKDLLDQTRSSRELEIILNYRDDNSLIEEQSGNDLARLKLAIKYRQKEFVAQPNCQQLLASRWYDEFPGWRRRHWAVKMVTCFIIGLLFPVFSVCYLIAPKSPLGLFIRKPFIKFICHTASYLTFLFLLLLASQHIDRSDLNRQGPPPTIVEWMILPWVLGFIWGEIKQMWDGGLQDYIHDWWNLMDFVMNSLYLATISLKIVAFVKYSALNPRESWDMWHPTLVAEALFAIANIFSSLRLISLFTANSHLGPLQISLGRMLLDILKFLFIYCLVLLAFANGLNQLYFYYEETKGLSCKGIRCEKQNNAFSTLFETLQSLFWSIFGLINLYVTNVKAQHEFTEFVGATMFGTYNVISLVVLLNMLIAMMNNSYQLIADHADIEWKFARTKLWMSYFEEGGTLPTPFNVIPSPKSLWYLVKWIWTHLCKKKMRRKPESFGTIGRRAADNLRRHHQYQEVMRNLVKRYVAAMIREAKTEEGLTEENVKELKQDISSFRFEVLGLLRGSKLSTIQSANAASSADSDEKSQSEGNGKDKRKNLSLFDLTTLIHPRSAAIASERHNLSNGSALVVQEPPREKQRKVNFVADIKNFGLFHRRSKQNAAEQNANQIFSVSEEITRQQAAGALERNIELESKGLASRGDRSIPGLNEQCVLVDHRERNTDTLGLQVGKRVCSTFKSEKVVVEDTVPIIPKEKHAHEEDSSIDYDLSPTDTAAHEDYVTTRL

CCN1CCN(c2ccc(S(=O)(=O)N3CCCCC3)cc2NC(=O)c2cccc(F)c2)CC1
inactive: outcome [1] | outcome [2] | outcome [3] | outcome [4] | outcome [5] | outcome [6] | outcome [7] | outcome [8] | outcome [9] | outcome [10] | outcome [11] | outcome [12] | outcome [13] | outcome [14] | outcome [16] | outcome [17]
active: potentiation [15] 18.4%

COc1cc(/C=C2\C(=O)ON=C2c2ccccc2)cc(Cl)c1O
active: inhibition [5] 76%
inactive: outcome [1] | outcome [2] | outcome [3] | outcome [4] | outcome [6] | outcome [7] | outcome [8] | outcome [9] | outcome [10] | outcome [11] | outcome [12] | outcome [13] | outcome [14] | outcome [15] | outcome [16] | outcome [17]

COc1ccc(C(=O)/C=C/C(=O)N(CC(=O)NC2CCCCC2)CC2CCCO2)c(O)c1 (stereo not given)
inactive: outcome [1] | outcome [2] | outcome [3] | outcome [4] | outcome [5] | outcome [6] | outcome [7] | outcome [8] | outcome [9] | outcome [10] | outcome [11] | outcome [12] | outcome [13] | outcome [14] | outcome [15] | outcome [16] | outcome [17]

O=C(CN1CCCN(S(=O)(=O)c2ccc(F)cc2)CC1)Nc1ccccc1Br
inactive: outcome [1] | outcome [2] | outcome [3] | outcome [4] | outcome [6] | outcome [7] | outcome [8] | outcome [9] | outcome [10] | outcome [11] | outcome [12] | outcome [13] | outcome [14] | outcome [15] | outcome [16] | outcome [17]
active: inhibition [5] 70%

Cc1ccc(-c2ccc3c(c2)S(=O)(=O)c2ccccc2C3=O)cc1
inactive: outcome [1] | outcome [2] | outcome [3] | outcome [4] | outcome [5] | outcome [6] | outcome [7] | outcome [8] | outcome [9] | outcome [10] | outcome [11] | outcome [12] | outcome [13] | outcome [14] | outcome [15] | outcome [16] | outcome [17]

CCOC(=O)c1c(NC(=O)C2CCCO2)sc2c1CCC2 (stereo not given)
active: potentiation [4] 40% | potentiation [15] 47.8%
inactive: outcome [1] | outcome [2] | outcome [3] | outcome [5] | outcome [6] | outcome [7] | outcome [8] | outcome [9] | outcome [10] | outcome [11] | outcome [12] | outcome [13] | outcome [14] | outcome [16] | outcome [17]

C/C(=N/Nc1ccnc2cc(Cl)ccc12)c1ccc(N)cc1
inactive: outcome [1] | outcome [2] | outcome [3] | outcome [4] | outcome [5] | outcome [6] | outcome [7] | outcome [8] | outcome [9] | outcome [10] | outcome [11] | outcome [12] | outcome [13] | outcome [14] | outcome [15] | outcome [16] | outcome [17]

CCC(=O)Nc1cc(ON=C(C)C)cc([N+](=O)[O-])c1
inactive: outcome [1] | outcome [2] | outcome [3] | outcome [4] | outcome [5] | outcome [6] | outcome [7] | outcome [8] | outcome [9] | outcome [10] | outcome [11] | outcome [12] | outcome [13] | outcome [14] | outcome [15] | outcome [16] | outcome [17]

COC(=O)c1ccc(COc2ccc(/C=N/Nc3nc(C)cc(=O)[nH]3)cc2)cc1
inactive: outcome [1] | outcome [2] | outcome [3] | outcome [4] | outcome [5] | outcome [6] | outcome [7] | outcome [8] | outcome [9] | outcome [10] | outcome [11] | outcome [12] | outcome [13] | outcome [14] | outcome [15] | outcome [16] | outcome [17]

O=c1c2ccccc2nc(SCc2nc3ccccc3s2)n1CCCO
inactive: outcome [1] | outcome [2] | outcome [3] | outcome [4] | outcome [5] | outcome [6] | outcome [7] | outcome [8] | outcome [9] | outcome [10] | outcome [11] | outcome [12] | outcome [13] | outcome [14] | outcome [15] | outcome [16] | outcome [17]

O=C(CSc1nnc(-c2ccccc2)o1)c1ccc2c(c1)OCCO2
inactive: outcome [1] | outcome [2] | outcome [3] | outcome [4] | outcome [5] | outcome [6] | outcome [7] | outcome [8] | outcome [9] | outcome [10] | outcome [11] | outcome [12] | outcome [13] | outcome [14] | outcome [15] | outcome [16] | outcome [17]

O=C(C1CC1)N1CCc2cc(S(=O)(=O)NC3CCN(Cc4ccccc4)CC3)ccc21
inactive: outcome [1] | outcome [2] | outcome [3] | outcome [4] | outcome [5] | outcome [6] | outcome [7] | outcome [8] | outcome [9] | outcome [10] | outcome [11] | outcome [12] | outcome [13] | outcome [14] | outcome [15] | outcome [16] | outcome [17]

Cc1cc(OCC(=O)NNC(=S)NC(=O)c2cccs2)ccc1Cl
inactive: outcome [1] | outcome [2] | outcome [3] | outcome [4] | outcome [5] | outcome [6] | outcome [7] | outcome [8] | outcome [9] | outcome [10] | outcome [11] | outcome [12] | outcome [13] | outcome [14] | outcome [15] | outcome [16] | outcome [17]

Cc1ccc(NC(=O)c2cccs2)cc1
inactive: outcome [1] | outcome [2] | outcome [3] | outcome [4] | outcome [5] | outcome [6] | outcome [7] | outcome [8] | outcome [9] | outcome [10] | outcome [11] | outcome [12] | outcome [13] | outcome [14] | outcome [15] | outcome [16] | outcome [17]

C=CCNC(=S)N1CCN(C2CCCCC2)CC1
active: potentiation [3] 53% | potentiation [4] 36% | potentiation [15] 18.6%
inactive: outcome [1] | outcome [2] | outcome [5] | outcome [6] | outcome [7] | outcome [8] | outcome [9] | outcome [10] | outcome [11] | outcome [12] | outcome [13] | outcome [14] | outcome [16] | outcome [17]
